# Unmarked numbers belong to inactive results. For part of these data: Entries with a potency or affinity are not part of this list. Active and inactive are the calls of the source. Unless noted, the rule behind the calls is not given here.
# What was measured:
# [1] = antimalarial activity against Dd2 strain (AID 2302;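 active = growth inhibition above 50% at the single 2 µM test dose, taken to imply half-maximal potency below 2 µM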;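 note: 0% = DMSO untreated growth and 100% = chloroquine plus artemisinin killed control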); details: P. falciparum Dd2 in RBCs, LDH growth readout, 72 h; at 2 µM; hits give high values
# [2] = human hepatoma cell viability loss – ATP luminescence, cytotoxicity control for P. falciparum antimalarial project, primary screen (AID 2303;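 active = inhibition above 50%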;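 note: 0% = DMSO wells and 100% = digitonin-killed cells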); details: HepG2 viability, 24-48 h, at 10 µM, hits give high values
# [3] = target: L-lactate dehydrogenase (Plasmodium falciparum (isolate CDC / Honduras)) (UniProt Q27743); test: PfLDH activity inhibition – cell lysate, 3D7 strain, counter-screen for P. falciparum growth inhibition project (AID 2304);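 note: 0% = vehicle and 100% = reference inhibitor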; details: P. falciparum 3D7 crude extract, LDH APAD/NBT absorbance; at 2 µM; hits give high values
# L-lactate dehydrogenase (Plasmodium falciparum (isolate CDC / Honduras)), sequence (Q27743 whole entry, looked up): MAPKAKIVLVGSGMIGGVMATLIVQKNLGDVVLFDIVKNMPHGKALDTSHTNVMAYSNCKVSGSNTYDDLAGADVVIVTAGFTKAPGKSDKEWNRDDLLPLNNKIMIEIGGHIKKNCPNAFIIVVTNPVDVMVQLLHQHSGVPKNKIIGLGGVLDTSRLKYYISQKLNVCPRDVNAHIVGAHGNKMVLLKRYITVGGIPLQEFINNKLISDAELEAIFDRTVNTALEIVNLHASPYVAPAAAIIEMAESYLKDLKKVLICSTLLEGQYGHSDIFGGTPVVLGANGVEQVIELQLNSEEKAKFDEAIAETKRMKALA
# [4] = inhibition of 3D7 malaria parasite growth – strain 3D7 (AID 2306);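 note: 0% = DMSO wells and 100% = chloroquine plus artemisinin control wells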; details: P. falciparum 3D7 erythrocytic growth, LDH absorbance, 72 h; at 2 µM; hits give high values
# [5] = target: Calcium-dependent protein kinase 1 (Plasmodium falciparum (isolate 3D7)) (UniProt P62344); test: PfCDPK1 kinase inhibitors, biochemical, TCAMS library (AID 1159585; cut-off not given, nearly all actives have IC50 up to about 0.98 µM;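 note: inhibitors leave more ATP so luminescence rises with inhibition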); details: recombinant PfCDPK1, Kinase-Glo ATP depletion luminescence
# Calcium-dependent protein kinase 1 (Plasmodium falciparum (isolate 3D7)), sequence (P62344 whole entry, looked up): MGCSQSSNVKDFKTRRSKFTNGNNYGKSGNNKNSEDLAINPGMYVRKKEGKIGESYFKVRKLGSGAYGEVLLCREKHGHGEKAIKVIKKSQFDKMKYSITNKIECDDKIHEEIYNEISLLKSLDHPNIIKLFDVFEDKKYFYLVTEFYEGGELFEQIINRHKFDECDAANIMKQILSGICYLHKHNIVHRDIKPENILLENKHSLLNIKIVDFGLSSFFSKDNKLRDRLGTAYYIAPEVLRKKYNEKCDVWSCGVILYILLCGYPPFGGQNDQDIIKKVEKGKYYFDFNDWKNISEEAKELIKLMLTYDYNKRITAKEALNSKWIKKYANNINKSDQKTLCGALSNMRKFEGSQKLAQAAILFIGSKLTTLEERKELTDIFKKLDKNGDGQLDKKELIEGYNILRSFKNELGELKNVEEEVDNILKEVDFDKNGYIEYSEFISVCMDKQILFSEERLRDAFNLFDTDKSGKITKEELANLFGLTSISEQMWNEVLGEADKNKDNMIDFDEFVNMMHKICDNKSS
# [6] = target: Plasmodium falciparum protein kinase 6 (PK6, PF3D7_1337100) (UniProt Q8IDW1); test: PfPK6 kinase inhibitors, biochemical, TCAMS library (AID 1159586); details: recombinant PfPK6, Kinase-Glo ATP depletion luminescence
# Plasmodium falciparum protein kinase 6 (PK6, PF3D7_1337100), sequence (Q8IDW1 1-305): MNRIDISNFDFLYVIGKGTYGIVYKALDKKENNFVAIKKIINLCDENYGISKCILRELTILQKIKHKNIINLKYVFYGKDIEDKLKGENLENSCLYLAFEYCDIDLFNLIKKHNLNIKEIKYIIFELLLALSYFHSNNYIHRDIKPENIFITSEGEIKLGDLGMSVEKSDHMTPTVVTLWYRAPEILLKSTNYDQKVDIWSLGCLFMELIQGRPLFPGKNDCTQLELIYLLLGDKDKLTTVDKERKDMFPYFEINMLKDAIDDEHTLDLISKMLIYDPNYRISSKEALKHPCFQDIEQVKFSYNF
# [7] = target: Protein kinase 7 (PK7), Plasmodium falciparum 3D7 (PF3D7_0213400) (UniProt Q7YTF7); test: inhibition of Plasmodium PK7 catalytic activity – biochemical, TCAMS antimalarial set, Kinase-Glo luminescence (AID 1159587); details: recombinant PfPK7, Kinase-Glo ATP depletion luminescence
# Protein kinase 7 (PK7), Plasmodium falciparum 3D7 (PF3D7_0213400), sequence (Q7YTF7 1-343): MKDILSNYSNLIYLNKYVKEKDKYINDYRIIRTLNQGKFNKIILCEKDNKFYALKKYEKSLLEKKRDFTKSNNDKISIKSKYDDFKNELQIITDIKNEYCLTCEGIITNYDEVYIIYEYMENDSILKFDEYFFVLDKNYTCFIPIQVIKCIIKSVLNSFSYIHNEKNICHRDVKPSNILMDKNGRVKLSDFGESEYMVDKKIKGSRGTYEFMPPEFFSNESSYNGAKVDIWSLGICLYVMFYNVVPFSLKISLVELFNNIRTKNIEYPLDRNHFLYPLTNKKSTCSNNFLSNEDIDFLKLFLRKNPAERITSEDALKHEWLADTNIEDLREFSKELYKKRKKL
# [8] = target: Calcium-dependent protein kinase 4 (Plasmodium falciparum (isolate 3D7)) (UniProt Q8IBS5); test: PfCDPK4 kinase inhibitors, biochemical, TCAMS library (AID 1159588; cut-off not given, nearly all actives have IC50 up to about 0.91 µM); details: recombinant PfCDPK4, Kinase-Glo ATP depletion luminescence
# Calcium-dependent protein kinase 4 (Plasmodium falciparum (isolate 3D7)), sequence (Q8IBS5 whole entry, looked up): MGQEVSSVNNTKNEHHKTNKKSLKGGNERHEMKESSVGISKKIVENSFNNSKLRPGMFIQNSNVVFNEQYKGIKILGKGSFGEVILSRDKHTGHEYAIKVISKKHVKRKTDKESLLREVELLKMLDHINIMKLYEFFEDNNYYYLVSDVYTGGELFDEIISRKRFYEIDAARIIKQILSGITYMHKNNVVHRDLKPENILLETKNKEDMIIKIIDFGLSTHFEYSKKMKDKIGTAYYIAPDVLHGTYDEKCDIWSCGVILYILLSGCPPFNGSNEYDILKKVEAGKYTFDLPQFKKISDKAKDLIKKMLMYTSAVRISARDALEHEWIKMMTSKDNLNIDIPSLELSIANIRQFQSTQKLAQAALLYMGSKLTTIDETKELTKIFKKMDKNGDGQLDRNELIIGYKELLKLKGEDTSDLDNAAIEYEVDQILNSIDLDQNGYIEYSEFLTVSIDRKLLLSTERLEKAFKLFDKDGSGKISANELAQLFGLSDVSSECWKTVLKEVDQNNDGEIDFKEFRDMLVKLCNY
Structure (SMILES),growth inhibition [1],inhibition [2],inhibition [3] [%],growth inhibition [4],outcome [5],outcome [6],outcome [7],outcome [8]
COc1ccc2nccc([C@@H](O)CN3CCC(NC(=O)/C=C/c4ccc5[nH]c(=O)ccc5c4)CC3)c2c1,83% (active),2%,5,96% (active),inactive,inactive,inactive,inactive
O=C(NCCCCN1CCC(c2cccc3ccccc23)CC1)c1ccc(NC(=O)c2ccc(Cl)cc2)cc1,39%,20%,2,99% (active),inactive,inactive,inactive,inactive
COc1cccc(CNC(=O)NC2CCN(c3ccnc(Nc4ccc(F)cc4)n3)C2)c1 (centres undefined),64% (active),20%,-7,94% (active),inactive,inactive,inactive,inactive
O=C(Nc1ccc(F)c(Cl)c1)NC1CCN(c2ccnc3cc(Cl)ccc23)C1 (centres undefined),74% (active),37%,-3,101% (active),inactive,inactive,inactive,inactive
CO/N=C(\C)c1ccc2c(c1)CCN(CCC1CCC(NC(=O)/C=C/c3ccc(F)cc3)CC1)CC2 (centres undefined),15%,45%,1,95% (active),inactive,inactive,inactive,inactive
Cc1ccccc1C1CCN(C2CCC(NC(=O)/C=C/c3ccc4c(c3)OC(F)(F)O4)CC2)CC1 (centres undefined),39%,75% (active),2,100% (active),inactive,inactive,inactive,inactive
Cc1ccc(O)cc1Nc1ccnc2ccc(-c3cccc(CNCCN(C)C)c3)cc12,46%,-7%,-3,100% (active),inactive,inactive,inactive,inactive
O=C(Cc1ccccc1)NC(Nc1ccc([N+](=O)[O-])cc1)C(Cl)(Cl)Cl (centres undefined),100% (active),21%,1,99% (active),inactive,inactive,inactive,inactive
CCCN(CCC)c1nn2c(=O)c(C(=O)N3CCN(Cc4ccccc4)CC3)cnc2s1,89% (active),-22%,-2,84% (active),inactive,inactive,inactive,inactive
CSc1ccccc1NC(=S)NC1CCN(CCCCCNC(=O)/C=C/c2ccc(Cl)c(Cl)c2)CC1,27%,19%,4,98% (active),inactive,inactive,inactive,inactive
Cc1nc2ccc3ccc(CNc4ccc(C(=O)N[C@@H](CCC(=O)O)C(=O)N[C@@H](Cc5cccs5)C(=O)O)c(F)c4)cc3c2c(=O)[nH]1,96% (active),43%,4,97% (active),inactive,inactive,inactive,inactive
COC(=O)c1ccc(NC(=O)c2ccc(CCN3CCC(c4nc(COCC(F)(F)F)c(-c5ccc(F)cc5)o4)CC3)cc2)cc1,37%,22%,-5,89% (active),inactive,inactive,inactive,inactive
CN1CCc2cc(O)c(NS(=O)(=O)c3ccc(-c4ccc(Cl)cc4)cc3)cc2CC1,3%,7%,3,104% (active),inactive,inactive,inactive,inactive
Cc1nnc(NC(=O)c2cn(-c3ccccc3)nc2-c2ccccc2C)o1,87% (active),37%,1,93% (active),inactive,inactive,inactive,inactive
O=C(Nc1ccc(Cl)c(C(F)(F)F)c1)c1ccc(Cl)c([N+](=O)[O-])c1,18%,20%,-2,87% (active),inactive,inactive,inactive,inactive
CC(C)CCN1CCC(Oc2ccc(NC(=O)c3ccc(F)cc3)cc2Cl)CC1,88% (active),33%,4,98% (active),inactive,inactive,inactive,inactive
O=C(/C=C/c1ccc(Cl)c(Cl)c1)N1CCC(CN2CCC(c3nc4ccccc4n3CCCO)CC2)CC1,-4%,60% (active),-8,96% (active),inactive,inactive,inactive,inactive
N#CCCN1CCN(Cc2cccc(-c3ccc(-c4nc5ccc(C(F)(F)F)cc5[nH]4)cc3)c2)CC1,63% (active),23%,4,101% (active),inactive,inactive,inactive,inactive

# Source: PubChem BioAssay
